Compound activity from PubChem BioAssay.
Shiga toxin inh: blocks Shiga toxin action in Vero cells. hit rate 9.2% among 290,000. Vero cells, Shiga toxin protein synthesis inhibition reporter. inhibition, % at 38.7 µM; in the data active = inhibition mostly above about 28%, no sharp cut-off; inactive = mostly below about 43%
Pf growth 96h: P. falciparum growth inhibition at 96 hours | P. falciparum luciferase reporter growth, 96 h | Potency, µM (titrated, usually from 28.7 µM), actives largely listed as inhibitors | hit rate 6.9% among 320,000 | AID 504834
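Erythrocytes infected with luciferase-expressing P. falciparum were dispensed at 2% hematocrit and 0.05% parasitemia (final), then incubated with compounds 96 hours at 37 C in 5% CO2. Luminescence after detection reagent addition reported growth.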
Cycloheximide cs: counter-screen for Shiga toxin inhibitors: cycloheximide protein synthesis inhibition; cell reporter, cycloheximide protein synthesis inhibition counterscreen; max response, %; hit rate 12% among 300,000; AID 2314; in the data active = max response mostly above about 13%, no sharp cut-off; inactive = mostly below about 14%; also: read at 38.3 µM for the half of the compounds with a filed dose
LmPK inhibitor: inhibitors of Leishmania mexicana pyruvate kinase; hit rate 0.37% among 290,000; Q27686; purified LmPK, Kinase-Glo ATP luminescence, 1 h; Potency, µM (doses to about 57.5 µM), hits mostly inhibitors; AID 1721
Target sequence (Q27686 whole entry, looked up): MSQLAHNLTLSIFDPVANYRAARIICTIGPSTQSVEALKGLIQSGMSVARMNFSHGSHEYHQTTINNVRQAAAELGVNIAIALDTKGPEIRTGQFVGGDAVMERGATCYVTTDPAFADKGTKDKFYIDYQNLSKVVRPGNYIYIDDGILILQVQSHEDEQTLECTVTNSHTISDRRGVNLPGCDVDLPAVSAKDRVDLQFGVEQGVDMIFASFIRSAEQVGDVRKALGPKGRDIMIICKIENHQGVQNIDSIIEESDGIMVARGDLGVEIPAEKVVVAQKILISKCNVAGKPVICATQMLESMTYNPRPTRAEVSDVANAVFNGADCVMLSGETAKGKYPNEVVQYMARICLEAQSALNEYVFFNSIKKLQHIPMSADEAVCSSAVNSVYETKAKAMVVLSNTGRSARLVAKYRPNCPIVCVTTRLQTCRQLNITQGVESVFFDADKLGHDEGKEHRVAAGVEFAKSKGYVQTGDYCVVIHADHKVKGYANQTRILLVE
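Purified LmPK (0.1 nM) converted ADP (0.1 mM) to ATP with PEP (0.5 mM) in imidazole buffer pH 7.2 with KCl and MgCl2, 1 h at room temperature. ATP was read by Kinase-Glo luminescence; data normalized to uninhibited and no-enzyme controls.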
Pf growth 48h: P. falciparum growth inhibition at 48 hours (one generation); Potency, µM (highest dose often 28.7 µM), usual class: inhibitors; hit rate 5.9% among 310,000; P. falciparum luciferase growth in erythrocytes, 48 h
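A one-generation exposure of luciferase-tagged malaria parasites in RPMI 1640/Albumax erythrocyte culture, 37 C and 5% CO2. Inhibition is inferred from decreased luminescence after adding detection reagent.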
A number is an active result; – = inactive; ? = inconclusive; · = no result given; [ ] = dose if it differs, or a comment. Hits are enriched below; roughly 22% of the tested compounds scored in any of these assays. Unless noted, calls follow the shape of the dose curve; as a rule, active = well fitted inhibition curve with a large enough effect; inconclusive = small, poorly fitted or top-dose-only effect, or another doubt; inactive = no such curve, though single readings can be large or run the other way.

SMILES	Shiga toxin inh	Pf growth 96h	Cycloheximide cs	LmPK inhibitor	Pf growth 48h
CC(C)n1nnnc1SCC(=O)NCCc1ccccc1	–	–	16	–	–
CCc1cccc(NC(=O)C2CCCN2S(=O)(=O)c2ccc3c(c2)CC(C)N3C(C)=O)c1 (centres undefined)	–	?	–	–	12µM
CC(=O)Oc1ccc2c(=O)c(-c3ccccc3)c(C)oc2c1	–	–	–	–	?
COc1cccc(NC(=S)N2CCC(NC(=O)c3ccco3)CC2)c1	–	–	–	–	–
COc1cc(O)c(C(CC(=O)N2CCCC(C)C2)c2ccc(N(C)C)cc2)c(OC)c1 (centres undefined)	–	?	–	–	?
COc1ccc(CNc2ccc(Br)cc2)cc1	126	–	36	–	–
CCc1ccc(NC(=O)[C@H](NC(=O)[C@@H]2Cc3ccccc3CN2)c2ccccc2)cc1	–	?	28.4	–	–
Clc1ccc(OCC#CCN2CCCCCC2)cc1	46.9	–	–	–	–
CCCC(=O)c1ccc(N2CCOCC2)c(F)c1	67.9	–	37.5	–	–
N#CC(CC(=O)c1ccc(F)cc1)c1ccc2c(c1)OCO2 (centres undefined)	–	–	–	–	–
CC(=O)OC(C(=O)Nc1nccs1)c1ccccc1 (centres undefined)	–	–	–	–	–
O=C(NCCn1cc(SCc2ccc(F)cc2)c2ccccc21)c1c(F)cccc1F	–	?	14	–	?
COC(=O)c1ccc(COC(=O)CNC(=O)c2ccc(C)s2)cc1	·	–	·	·	–
Oc1ccc(Br)cc1C1C=C(c2ccc3c(c2)OCO3)NC(c2c(F)cccc2Cl)N1 (centres undefined)	82	·	46	·	·
COC(=O)C1=C(C)N(Cc2ccccc2)C(=S)N[C@H]1CCc1ccccc1	–	–	–	–	?
COc1ccc(/C=C2/SC(=O)N(CCNC(=O)C3CCCN3C(=O)c3cccs3)C2=O)cc1 (centres undefined)	63.1	?	32.1	–	?
O=C(N/N=C1/CC2CCC1C2)c1cc2ccccc2cc1O (centres undefined)	–	9.28µM	–	–	?
Nc1ccc(Nc2nc(-c3cc4ccccc4oc3=O)cs2)cc1	116	?	43	–	–
O=C(CN1CCOCC1)Nc1nc2ccc(Cl)cc2s1	–	–	21.6	–	–
CC1=C(C)CC(C(=O)NNC(=O)c2ccccc2)C(C(=O)O)C1 (centres undefined)	79	–	24	–	–
Nc1c(-c2ccccc2)cc[nH]c1=O	–	·	–	·	·
O=C(Nc1cccc(Cl)c1)c1cnc[nH]1	74.7	–	54.5	–	–
Cc1cccc(-n2c(SCC(=O)O)nc3sc4c(c3c2=O)CCCC4)c1	–	–	–	–	–
CCC1CCCCN1S(=O)(=O)c1ccc(NC(=O)c2cccs2)cc1 (centres undefined)	–	–	–	–	2.33µM
COCCN1Cc2cc3cc(C)ccc3nc2SC1=Nc1ccc(OC)cc1	64	–	15	–	?
SMILES	Shiga toxin inh	Pf growth 96h	Cycloheximide cs	LmPK inhibitor	Pf growth 48h
CCOC(=O)c1cc(NC(=O)N2CCCc3ccccc32)c(C)nc1C	–	–	20	–	–
CC1CC(C)CN(c2ncc3c(n2)CC(c2ccccc2Cl)CC3=O)C1 (centres undefined)	–	14.7µM	–	–	10.4µM
CC1=CC(=O)C2=C(C)CC[C@H]3[C@H](C)C(=O)O[C@@H]3C12 (some centres undefined)	–	·	–	·	·
C[C@@H]1OC(Oc2ccccc2-c2cc(=O)c3c(O)cc(O)c([C@@H]4O[C@H](CO)[C@@H](O)[C@H](O)[C@H]4O)c3o2)[C@H](O)[C@H](O)[C@H]1O (some centres undefined)	–	·	–	·	·
CCCNC(=O)Nc1ccc2c(c1)nc(C)n2C	–	–	–	–	–
COc1cccc(CC(=O)N2CCc3nc(-c4ccccc4)c4c(c3C2)CO[C@@H](C)C4)c1	·	·	·	–[11.5 µM]	·
COC(=O)C1=Cc2cc(OC)cc([N+](=O)[O-])c2OC1N1CCOCC1 (centres undefined)	–	–	–	–	?
Cn1c2ccccc2c2c(C(=O)NCC3CCCO3)cn(C3CCCC3)c(=O)c21 (centres undefined)	–	4.1µM	–	–	?
C=C1CCN(C(Cc2ccccc2)C(=O)NC2CCN(Cc3ccccc3)CC2)S(=O)(=O)c2ccccc21 (centres undefined)	–	·	–	·	·
CC(=O)c1cccc(NC(=O)CCCSc2ccccc2)c1	20	–	–	–	–
CC(=O)N(Cc1ccccc1)Cc1cn(CCC#N)nc1-c1cccc([N+](=O)[O-])c1	–	–[5.75 µM]	–	–	–[5.75 µM]
COC(=O)CSc1nc(-c2ccccc2)nc2ccccc12	–	–	–	–	–
O=C(NC1=NC2CCCCC2N1)c1ccccc1 (centres undefined)	97.1	·	33.5	–	–
